PubChem BioAssay (Tox21)
Several values for one entry are separate records, joined by “and”; a condition that tells them apart may be missing. Identical values can stand only once. Results filed as inconclusive are left out. More than one record can exist for a structure, and the calls need not agree. Activity calls are given as the source filed them. Unless noted, calls follow the shape of the dose curve; as a rule, active = well fitted curve in the direction sought with a large enough effect in the repeat runs; inconclusive = weak or mixed curves; inactive = no such curve, though single readings can be large; an effect the other way counts as inactive or inconclusive.

Legend:
[1] = qHTS assay to identify small molecule antagonists of the androgen receptor (AR) signaling pathway using the MDA cell line in the presence of 0.5 nM R1881 - cell viability counter screen (AID 1259242); also: nearly all actives have a fitted effect of over 45% in size
Procedure, shortened: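 Live-cell protease activity was measured by CellTiter-Fluor fluorescence after 30 min. Before that, MDA-kb2 MMTV-luciferase cells had 16 hr at 37C without CO2, exposed to test compounds and 0.5 nM R1881 final.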

[2] = molecular target: Estrogen receptor (Homo sapiens) (UniProt P03372); assay: qHTS assay to identify small molecule antagonists of the estrogen receptor alpha (ER-alpha) signaling pathway using the BG1 cell line in the presence of 0.1 nM 17-beta-estradiol (AID 1259244); also: nearly all actives have a fitted effect of over 50% in size
Estrogen receptor (Homo sapiens), sequence (P03372 whole entry, looked up): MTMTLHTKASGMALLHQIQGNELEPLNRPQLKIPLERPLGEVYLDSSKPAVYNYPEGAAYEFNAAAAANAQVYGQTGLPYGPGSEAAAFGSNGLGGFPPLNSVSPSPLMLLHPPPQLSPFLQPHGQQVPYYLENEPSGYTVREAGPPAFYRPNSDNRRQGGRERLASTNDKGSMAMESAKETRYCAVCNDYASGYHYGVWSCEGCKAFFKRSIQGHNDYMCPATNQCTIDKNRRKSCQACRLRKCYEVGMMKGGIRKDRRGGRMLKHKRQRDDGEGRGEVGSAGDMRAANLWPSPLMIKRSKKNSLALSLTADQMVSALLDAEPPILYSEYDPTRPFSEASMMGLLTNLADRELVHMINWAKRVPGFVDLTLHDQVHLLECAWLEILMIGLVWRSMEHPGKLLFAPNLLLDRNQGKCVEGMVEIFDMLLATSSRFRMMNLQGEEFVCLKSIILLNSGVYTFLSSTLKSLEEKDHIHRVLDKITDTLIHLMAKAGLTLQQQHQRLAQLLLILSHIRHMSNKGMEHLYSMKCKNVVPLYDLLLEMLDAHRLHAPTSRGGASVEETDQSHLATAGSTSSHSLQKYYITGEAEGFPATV
Procedure, shortened: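 Luciferase luminescence (ONE-Glo, 30 min at room temperature) was read after 22 hr at 37C exposure to compounds plus 17beta-estradiol at 0.1 nM final. Cells were VM7Luc4E2 with endogenous ER-alpha and an ERE-driven luciferase, pre-cultured 5 days in hormone-depleted medium.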

[3] = qHTS assay to identify small molecule HDAC inhibitors (AID 1259364); also: nearly all actives have a fitted effect of over 45% in size; also: potency is read from the fitted curve at half-maximal effect
Procedure, shortened: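 Luminescence read after 30 min room-temperature HDAC-Glo incubation measures cellular class I/II HDAC activity. Compounds were applied for 2 hr at 37 C to HCT-116 wild-type cells seeded the day before.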

[4] = qHTS assay to identify small molecule HDAC inhibitors - cell viability counter screen (AID 1259365); also: series mostly up to about 92 µM; nearly all actives have a fitted effect of over 50% in size
Procedure, shortened: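 Cytotoxicity was gauged in wild-type HCT-116 cells after a brief 2hr treatment with DMSO-dissolved compounds at 37C and 5% CO2, using CellTiter-Glo luminescence developed for 30min at room temperature.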

[5] = qHTS assay to identify small molecule agonists of the sonic hedgehog signaling (Shh) pathway - cell viability counter screen (AID 1259366); also: nearly all actives have a fitted effect of over 50% in size; also: potency is read from the fitted curve at half-maximal effect
Procedure, shortened: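 Stable Gli1-Luc NIH/3T3 clone, 2,000 cells/well. Compound exposure 24hr at 37C. Read-out: CellTiter-Fluor fluorescence.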

[6] = qHTS assay to identify small molecule antagonists of the sonic hedgehog signaling (Shh) pathway - cell viability counter screen (AID 1259367); also: nearly all actives have a fitted effect of over 55% in size; also: potency is read from the fitted curve at half-maximal effect
Procedure, shortened: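 Fluorescence read-out (CellTiter-Fluor, 1 hr at 37C) taken after 23 hr compound treatment of 3T3 Gli1-Luc cells stimulated with conditioned medium. Cells were seeded at 2,000 per well and pre-incubated 4 hr.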

[7] = qHTS assay to identify small molecule agonists of the sonic hedgehog signaling (Shh) pathway (AID 1259368; calls by dose curve; also: nearly all actives have a fitted effect of over 15% in size; also: potency is read from the fitted curve at half-maximal effect)
Procedure, shortened: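 Luminescence was read after 30 min at room temperature with luciferase reagent. Before that, 3T3Gli1-Luc cells (NIH/3T3 clone, stable Gli1-Luc reporter; 2,000/well) were exposed to compounds for 24 hr at 37C, 5% CO2, compounds being added 4 hr post-plating.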

[8] = qHTS assay to identify small molecule antagonists of the sonic hedgehog signaling (Shh) pathway (AID 1259369; calls by dose curve; also: nearly all actives have a fitted effect of over 45% in size; also: potency is read from the fitted curve at half-maximal effect)
Procedure, shortened: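 Antagonist mode: compound added to 3T3 Gli1-Luc cells followed by conditioned-medium stimulation, 24 h at 37 C, 5% CO2. Inhibition taken as loss of Gli1-driven luciferase luminescence.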

[9] = molecular target: Estrogen receptor beta (Homo sapiens) (UniProt Q92731); assay: qHTS assay to identify small molecule agonists of the estrogen receptor beta (ER-beta) signaling pathway (AID 1259377; active = well fitted activation curve with a large enough effect in the signal ratio in the repeat runs, not every such curve was filed as active; the % refers to the signal ratio)
Estrogen receptor beta (Homo sapiens), sequence (Q92731 whole entry, looked up): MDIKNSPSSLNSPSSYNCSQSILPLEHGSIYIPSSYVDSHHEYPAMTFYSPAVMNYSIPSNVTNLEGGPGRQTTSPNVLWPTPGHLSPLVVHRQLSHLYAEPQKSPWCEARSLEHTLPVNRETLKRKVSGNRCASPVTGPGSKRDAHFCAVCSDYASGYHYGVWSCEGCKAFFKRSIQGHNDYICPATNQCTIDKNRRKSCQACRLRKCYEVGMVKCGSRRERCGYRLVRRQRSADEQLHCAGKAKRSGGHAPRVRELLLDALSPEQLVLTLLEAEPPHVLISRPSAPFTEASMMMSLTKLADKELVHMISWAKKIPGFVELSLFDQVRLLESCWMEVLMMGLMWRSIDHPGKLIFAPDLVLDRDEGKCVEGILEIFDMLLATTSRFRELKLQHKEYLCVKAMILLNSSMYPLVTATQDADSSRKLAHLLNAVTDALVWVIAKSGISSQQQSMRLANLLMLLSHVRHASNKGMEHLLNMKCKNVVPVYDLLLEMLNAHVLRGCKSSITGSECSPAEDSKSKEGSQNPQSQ
Procedure, shortened: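 Measured by fluorescence intensity from a B/G FRET beta-lactamase substrate (2 h, room temperature) in ER-beta-UAS-bla HEK293T cells treated with DMSO-dissolved compounds for 16 hr at 37C and 5% CO2.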

[10] = molecular target: Estrogen receptor beta (Homo sapiens) (UniProt Q92731); assay: qHTS assay to identify small molecule antagonists of the estrogen receptor beta (ER-beta) signaling pathway (AID 1259378; active = well fitted inhibition curve with a large enough effect in the signal ratio in the repeat runs, not every such curve was filed as active; the % refers to the signal ratio; also: potency is read from the fitted curve at half-maximal effect)
Procedure, shortened: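 ER-beta-UAS-bla HEK293T cells in 2% charcoal-stripped FBS medium treated with compound plus 1nM final 17-beta-estradiol for 16 hr at 37C. Beta-lactamase reporter read by FRET substrate fluorescence after 2 hours at room temperature.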

[11] = qHTS assay to identify small molecule agonists of the androgen receptor (AR) signaling pathway in the presence of an antagonist - cell viability counter screen (AID 1259379);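 also: MDA-kb2 human breast cancer cells carrying an MMTV luciferase reporter; series mostly up to about 92 µM; nearly all actives have a fitted effect of over 25% in size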
Procedure, shortened: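 Cytotoxicity counter-screen run in the same wells as the nilutamide-challenged (3.0 µM final) AR agonist assay in MDA-kb2 cells. Compounds tested at 15 concentrations for 16 h, 37 °C without CO2; CellTiter-Fluor fluorescence read.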

[12] = qHTS assay to identify small molecule agonists of the estrogen receptor beta (ER-beta) signaling pathway - cell viability counter screen (AID 1259380); also: nearly all actives have a fitted effect of over 30% in size; also: potency is read from the fitted curve at half-maximal effect
Procedure, shortened: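 Cell viability counter screen: CellTiter-Glo luminescence (30 min, room temperature) measured in the same wells as the beta-lactamase readout, after 16 hr compound exposure at 37C of ER-beta-bla HEK293T cells in 2% charcoal-stripped FBS medium.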

[13] = qHTS assay to identify small molecule antagonists of the estrogen receptor beta (ER-beta) signaling pathway - cell viability counter screen (AID 1259382); also: series mostly up to about 92 µM; nearly all actives have a fitted effect of over 55% in size
Procedure, shortened: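 Cytotoxicity was measured in the same wells by CellTiter-Glo luminescence after 30 min at room temperature. Cells were ER-beta-bla HEK293T in charcoal-stripped serum, given compound together with 1 nM E2 and incubated 16 h at 37C.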

[14] = molecular target: Estrogen receptor (Homo sapiens) (UniProt P03372); assay: qHTS assay to identify small molecule agonists of the estrogen receptor alpha (ER-alpha) signaling pathway in the presence of an antagonist (AID 1259383; calls by dose curve; also: top concentration of the series differs between compounds; nearly all actives have a fitted effect of over 15% in size)
Procedure, shortened: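 Agonist-mode confirmation run in the presence of 10.0nM (final) ICI-182,780 antagonist. The reporter was ERE-driven luciferase in VM7Luc4E2 cells, grown in charcoal-stripped serum. Cells were exposed to 15-concentration compound series for 22hr, then ONE-Glo luminescence was read.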

[15] = qHTS assay to identify small molecule agonists or antagonists of the thyroid stimulating hormone receptor (TSHR) signaling pathway - wild type cell line counter screen (AID 1259384; calls by dose curve)
Procedure, shortened: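 Wild-type Hek293 cells, 800/well, 18 h at 37C, then compound with Ro20-1724 for 30 min RT. cAMP by HTRF (cAMP-d2/anti-cAMP cryptate), 1 h RT, fluorescence read. 15 concentrations, triplicates.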

[16] = molecular target: Thyrotropin receptor (Homo sapiens) (UniProt P16473); assay: qHTS assay to identify small molecule antagonists of the thyroid stimulating hormone receptor (TSHR) signaling pathway (AID 1259385; calls by dose curve; also: nearly all actives have a fitted effect of over 20% in size)
Thyrotropin receptor (Homo sapiens), sequence (P16473 whole entry, looked up): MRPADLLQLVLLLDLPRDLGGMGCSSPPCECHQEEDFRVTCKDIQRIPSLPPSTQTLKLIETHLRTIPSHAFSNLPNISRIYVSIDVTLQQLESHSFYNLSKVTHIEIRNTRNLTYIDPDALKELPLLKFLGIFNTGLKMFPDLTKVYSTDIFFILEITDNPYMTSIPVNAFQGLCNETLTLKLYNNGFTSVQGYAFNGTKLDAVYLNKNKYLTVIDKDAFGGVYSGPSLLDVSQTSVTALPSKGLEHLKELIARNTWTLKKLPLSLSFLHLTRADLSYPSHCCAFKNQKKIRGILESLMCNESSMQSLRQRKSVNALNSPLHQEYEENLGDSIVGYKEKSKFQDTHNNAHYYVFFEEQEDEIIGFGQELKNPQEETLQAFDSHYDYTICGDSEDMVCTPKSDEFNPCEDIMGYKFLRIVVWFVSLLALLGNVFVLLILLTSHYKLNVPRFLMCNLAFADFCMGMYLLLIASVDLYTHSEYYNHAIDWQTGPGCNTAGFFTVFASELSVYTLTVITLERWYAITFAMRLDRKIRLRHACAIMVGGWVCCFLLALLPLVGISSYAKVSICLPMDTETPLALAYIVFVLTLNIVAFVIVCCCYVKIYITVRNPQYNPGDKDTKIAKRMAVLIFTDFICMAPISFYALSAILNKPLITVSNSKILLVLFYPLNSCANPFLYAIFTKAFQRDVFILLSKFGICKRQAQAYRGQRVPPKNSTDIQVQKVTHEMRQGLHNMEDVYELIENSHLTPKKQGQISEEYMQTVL
Procedure, shortened: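 TSHR-HEK293 cells (800/well) plated 18 h, then compounds with Ro20-1724 and TSH at 1.5 ng/mL final, 30 min at room temperature. cAMP quantified by HTRF (cAMP-d2/anti-cAMP-cryptate, 1 h); 15 concentrations in triplicate.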

[17] = qHTS assay to identify small molecule agonists of the estrogen receptor alpha (ER-alpha) signaling pathway in the presence of an antagonist - cell viability counter screen (AID 1259386); also: series mostly up to about 92 µM; nearly all actives have a fitted effect of over 30% in size
Procedure, shortened: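 Compounds tested at 15 concentrations for 22 h at 37C alongside 10.0nM (final) ICI-182,780 antagonist, in VM7Luc4E2 cells grown in phenol red-free, charcoal-stripped medium. Viability read by CellTiter-Fluor fluorescence after 1 h reagent incubation.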

Measured: Potency

COC(=O)CC(=O)OC
inactive: [1] | [2] | [3] | [4] | [5] | [6] | [7] | [8] | [9] | [10] | [11] | [12] | [13] | [14] | [15] | [16] | [17]

ClC/C=C/CCl
inactive: [1] | [2] | [3] | [4] | [5] | [6] | [7] | [8] | [11] | [12] | [13] | [14] | [15] | [16] | [17]

CC1=CC(C)(C)Nc2ccccc21
inactive: [1] | [2] | [4] | [5] | [6] | [7] | [8] | [9] | [10] | [11] | [12] | [13] | [14] | [17]

C1CN(SSN2CCOCC2)CCO1
active: [5] 53.9 µM and 48.6 µM | [6] 48.1 µM and 61.1 µM | [8] 12.1 µM and 24.3 µM
inactive: [1] | [2] | [3] | [4] | [7] | [11] | [13] | [14] | [15] | [16] | [17]
inactive and 48.6 µM (active): [12]

Nc1cc([N+](=O)[O-])ccc1C(=O)O
inactive: [1] | [2] | [4] | [5] | [6] | [7] | [8] | [9] | [10] | [11] | [12] | [13] | [14] | [15] | [16] | [17]

NCCOCCO
inactive: [1] | [2] | [3] | [4] | [5] | [7] | [8] | [9] | [10] | [11] | [12] | [13] | [14] | [17]

CCCCCCCCCCCCO
inactive and 60.4 µM (active): [8]
inactive: [1] | [2] | [3] | [4] | [5] | [7] | [9] | [10] | [11] | [12] | [13] | [15] | [16] | [17]

Nc1ccc2c(c1)C(=O)c1ccccc1C2=O
active: [3] 951 nM and 770 nM | [7] 864 nM
inactive: [1] | [2] | [4] | [5] | [6] | [8] | [13] | [17]

CC(=O)[C@H]1CC[C@H]2[C@@H]3CC=C4C[C@@H](O)CC[C@]4(C)[C@H]3CC[C@]12C
inactive: [1] | [2] | [3] | [4] | [5] | [6] | [7] | [9] | [11] | [13] | [14] | [15] | [16] | [17]
active: [10] 1880 nM

CCOC(=O)C(C)Oc1ccc(Oc2cnc3cc(Cl)ccc3n2)cc1 (stereo unspecified)
inactive: [1] | [2] | [3] | [4] | [5] | [7] | [8] | [11] | [12] | [13] | [14] | [15] | [16] | [17]

Oc1c(Cl)ccc(Cl)c1Cl
inactive: [1] | [2] | [3] | [4] | [5] | [6] | [7] | [8] | [11] | [13] | [17]

C=CN1CCCC1=O
inactive: [1] | [2] | [3] | [4] | [5] | [6] | [7] | [8] | [11] | [12] | [13] | [17]

CCCCCCCCCCCCCO
inactive: [1] | [2] | [3] | [4] | [5] | [7] | [8] | [9] | [10] | [11] | [12] | [13] | [17]
